Measurements reported in publication PMC13494018.
Values without a mark were called inactive. No rule for the calls is given here.

B1: design_606_b60ff77f-1541-4e5f-8260-46d5e5f6b85e_580_dldesign_0_cycle1_af2pred (protein)
chain: MTEEEKKEAEKKAEEIKKLGKELAKKVLNSKDAEKEVKKAKKELREKGKKLAEAGNPEAKKIISKAVSEAYQLLNEAEWKNLK
B2: design_606_b60ff77f-1541-4e5f-8260-46d5e5f6b85e_1331_dldesign_0_cycle1_af2pred (protein)
chain: SELEKGREVIKKAAEKAKKAAKEAAEKKGDPKKGEEKIKEIKELEEEGAKAEDPKVKSEKAAKIRQIKAEAEFELKK
B3: design_606_b60ff77f-1541-4e5f-8260-46d5e5f6b85e_1075_dldesign_0_cycle1_af2pred (protein)
chain: AEEKEKKAKEAAEKAEKFIEKAKKAIKEGDLFSAQAYVEAAKHAAEVAKKYDPEVGEKLLKKVEEVEKEI
B4: design_606_b60ff77f-1541-4e5f-8260-46d5e5f6b85e_1085_dldesign_0_cycle1_af2pred (protein)
chain: ATAKEAAEYAEKAREYMVELEYERIKAKREGDEETAKRLEKAIEEVREKLKKAREAMKAGDKEKALEYSKEALEIAKKAVEELKA
B5: design_606_b60ff77f-1541-4e5f-8260-46d5e5f6b85e_1160_dldesign_0_cycle1_af2pred (protein)
chain: AEAARRAALVAKVDAAFDDAGKTISEAKEKTPEEAKALVDAAIAKANAEAKAHPEAAKGFNAVADTAKSMGERIIAEKLA
B6: design_606_b60ff77f-1541-4e5f-8260-46d5e5f6b85e_1592_dldesign_0_cycle1_af2pred (protein)
chain: AAAAAAAAERAAIQKELDEIRDKYLEELEKNPENAEEIIKKAKEAVEALAKKHAKFAEEILKGGNGYVSLIEATAKMLERRKKEE
B7: design_606_b60ff77f-1541-4e5f-8260-46d5e5f6b85e_118_dldesign_0_cycle1_af2pred (protein)
chain: MLEEVKEKAKELKAAKGTPEEKLKLAREARELFRRAREELSARGATPEEAEAMHELRQAAAELEAEAKRELKE
B8: design_606_b60ff77f-1541-4e5f-8260-46d5e5f6b85e_1298_dldesign_0_cycle1_af2pred (protein)
chain: KEEEEKQIKELKEKVEKLKKEAEEAKTAEEALKVFKEARKVGKEARKLAEKASPELAKKAKEVAKEAAKVAELAAEKYAEKKSEEIRK
B9: design_606_b60ff77f-1541-4e5f-8260-46d5e5f6b85e_1086_dldesign_0_cycle1_af2pred (protein)
chain: EKAEKLIKEIKKLAKEAKKSTPEEAKKLLEEAKKLAKEVAKLGPEAAKLAKKALSEAAAAYYENKAENEWKERKEKE
B10: design_606_b60ff77f-1541-4e5f-8260-46d5e5f6b85e_1497_dldesign_0_cycle1_af2pred (protein)
chain: MEEESKKYIETATALLEEAKKALEEDKEKGLKLLEEASALAYEKAAEARQLGDKETAEKLREIAKEAREAAKKAR
B11: design_606_b60ff77f-1541-4e5f-8260-46d5e5f6b85e_148_dldesign_0_cycle1_af2pred (protein)
chain: NPKIEGEAALTRAEGAYESAKALPPEKAAEAYRKAAEIAKKQAEEAEKAGEEAKPYAEKIRKIAKEAEKKAKELEKA
B12: design_606_b60ff77f-1541-4e5f-8260-46d5e5f6b85e_1000_dldesign_0_cycle1_af2pred (protein)
chain: MSEYEKNLARAEAYADQLLDSAKKTGAAKGPEAEVAATKEAKDAATKYANSLGEEVGKEIKAKMEKEVKAVADAAAKALAA
B13: design_606_b60ff77f-1541-4e5f-8260-46d5e5f6b85e_1401_dldesign_0_cycle1_af2pred (protein)
chain: GAKAIAAKAAAYGYEIAAEIYRLDKEVGEKVRKYVVEKAKEAAASDEETAKKIGEEVKKEAEKALEEVKKK
B14: design_606_b60ff77f-1541-4e5f-8260-46d5e5f6b85e_1207_dldesign_0_cycle1_af2pred (protein)
chain: DEEKLKEAAEYLQEAAEYLAELKYLSKDPKNKELAEKAKKILKEAIEKGKKGTPEEALEIAKKAKEEIKKLAKKAKE
B15: design_606_b60ff77f-1541-4e5f-8260-46d5e5f6b85e_364_dldesign_0_cycle1_af2pred (protein)
chain: AEARDKAILEKAKKETEELAKKAEELAKKGAKKEEIEKVIKEIRKVGKEYAAKASPEVAPEILTIAGDAVAEAKGAYQEAKIK
B16: design_606_b60ff77f-1541-4e5f-8260-46d5e5f6b85e_762_dldesign_0_cycle1_af2pred (protein)
chain: SEEEKKIKELAKEMEEVGKEAAEAGKKNPEEGKKLRDIMIKLANEAVALAEKLGLEEEAKKIKEKAAELSAKAYEAIAENLA
B17: design_606_b60ff77f-1541-4e5f-8260-46d5e5f6b85e_733_dldesign_0_cycle1_af2pred (protein)
chain: DAATQKKASEAAAEAHEAAAEFTNKLKDKELKDKIKEIVREAIEKGKAATPEEALKIFTEAKKKIEDAAKKYA
B18: design_606_b60ff77f-1541-4e5f-8260-46d5e5f6b85e_411_dldesign_0_cycle1_af2pred (protein)
chain: MEEELEKEKKEAEKFLEETKKIAEEAVKRAESGEDIAGAAHELYELKSEAEYLAKTSSPEAAKLYKEAAKIAKEALEEVRKRGKERKA
B19: design_606_b60ff77f-1541-4e5f-8260-46d5e5f6b85e_1152_dldesign_0_cycle1_af2pred (protein)
chain: EEAEKYLKEIEKAKEEAEKLAEELKEEGDSKAAAKAATAAAVAESAALAAKANPEKAKEAAEKAKKALEKAKKYAKESREKKKA
B20: design_606_b60ff77f-1541-4e5f-8260-46d5e5f6b85e_370_dldesign_0_cycle1_af2pred (protein)
chain: DLVKEASKLSGQAYEYKAAADVGVLNKEELKAGAEIAKKAAELAKKIAKETTPEEAKKYLKQAETMKKIAEYLEKKAQEL
B21: design_606_b60ff77f-1541-4e5f-8260-46d5e5f6b85e_888_dldesign_0_cycle1_af2pred (protein)
chain: EVEKLIKEVKEAGEKAAKADPDIADYIKNAVKTAEELMTKNAADLEKVKEIAEKAINTFKRIIENAEKAKELEAK
B22: design_606_b60ff77f-1541-4e5f-8260-46d5e5f6b85e_1003_dldesign_0_cycle1_af2pred (protein)
chain: SMKEKEEKYKEAKEKLEKQREAVKEGEKLAKESPEMGLALMRAAVKRAEEVAKKLEKEDPEKGPEAKKMAEEVRKLAKEAEKKIKEEL
B23: design_606_b60ff77f-1541-4e5f-8260-46d5e5f6b85e_1318_dldesign_0_cycle1_af2pred (protein)
chain: DVAAALAAAKAAAAAKMAEVKKYGAETAEAVKDAIDMGNIYGAGSLAEVMVGPEAGKIAKAAAEAAAKARELAAKA
B24: design_606_b60ff77f-1541-4e5f-8260-46d5e5f6b85e_490_dldesign_0_cycle1_af2pred (protein)
chain: MEAAKEAAKKVLELADLSAEASAEDFPEVEKKAEEALKFAEEVAKEDPEAGEKAKRTVKRILEDTRKAVEK
B25: design_606_b60ff77f-1541-4e5f-8260-46d5e5f6b85e_842_dldesign_0_cycle1_af2pred (protein)
chain: MEEAKKKITELAEAAAAADPETAKKLLAEASRYLIDYISKNKLDSETISELVSYLKEKGKEALAQAKAKEAAA
B26: design_606_b60ff77f-1541-4e5f-8260-46d5e5f6b85e_724_dldesign_0_cycle1_af2pred (protein)
chain: AAAQKAAEAAATLYENSNEAIWLAKKEGAKGAVEGKKLLEKGVAAAEAAAKEASPEDAAKLKKLAESRKERTEKAIKKALA
B27: design_606_b60ff77f-1541-4e5f-8260-46d5e5f6b85e_976_dldesign_0_cycle1_af2pred (protein)
chain: SSEEIEEKNRKVSEVVHHAIKAIKAYADPALRDAYLAKAKAILPDAADALAAQVDAAKTGSTADAILNVADIAWDALT
B28: design_606_b60ff77f-1541-4e5f-8260-46d5e5f6b85e_1622_dldesign_0_cycle1_af2pred (protein)
chain: NDKELSKKVHEGYELVAEYEQDPSFIKKNKEKAKEIAKKAEEAAKAAEEGAKKYPELAKALEKIAKKAKEVAKEAKKVAK
B29: design_606_b60ff77f-1541-4e5f-8260-46d5e5f6b85e_637_dldesign_0_cycle1_af2pred (protein)
chain: MEEEEERRRVLEIAREDAEEALAKAKAAAEKGELDGVAIGLARGNASVLDEETGKKVREAADKVEAAAKAAQAAK
B30: design_606_b60ff77f-1541-4e5f-8260-46d5e5f6b85e_1596_dldesign_0_cycle1_af2pred (protein)
chain: SAAVKEKVAELTKKVNEARDNAFETGNWEEELAKIEKLAAEIAKVGNAEQAEAAEKGVNAMKSMAEALKEMEKK
B31: design_606_b60ff77f-1541-4e5f-8260-46d5e5f6b85e_1326_dldesign_0_cycle1_af2pred (protein)
chain: AEAEKKAEEAAKEAEKIYKEMLKAVETKSKEEAAKFAKEAAEKLKKLAKKIYEATGKVPLEVLLALAEARVIAKK
B32: design_606_b60ff77f-1541-4e5f-8260-46d5e5f6b85e_898_dldesign_0_cycle1_af2pred (protein)
chain: MNITEKVAAAAQAALAALADPATAVAALSAARFTALDLVSEDIEAGEVAIEIFEKGDAGSRRVARIIRSHVEALKRN
B33: design_606_b60ff77f-1541-4e5f-8260-46d5e5f6b85e_905_dldesign_0_cycle1_af2pred (protein)
chain: DNEEKKKELKEEAEKYKEELLKEKDEALKAGDFESAIFISKKAVKIKKLEEEGKKGNKEEVEKKKEEIKKEAKEALEFYKKNKE
B34: design_606_b60ff77f-1541-4e5f-8260-46d5e5f6b85e_1599_dldesign_0_cycle1_af2pred (protein)
chain: MPVVKAVSEYTKFVVSKMREAAAAGASEEELVGAVEEGEKYGEELGKKIGEEALEAVKDLSEMFKESARAAARARKA
B35: design_606_b60ff77f-1541-4e5f-8260-46d5e5f6b85e_64_dldesign_0_cycle1_af2pred (protein)
chain: GSSEEAERDSRLVSEMVRAARAGAEAAARLPPAEAARYRAELAALVAAMYDALGAGSPAAEEYVARVRALAAEIAARAAAA
B36: design_606_b60ff77f-1541-4e5f-8260-46d5e5f6b85e_600_dldesign_0_cycle1_af2pred (protein)
chain: AAAAEAKGKKINELRIEANDYAYEHEINSSNPELSKAYKEEAEKKIKEAEKIDPEGGKRIKKSFESIEEHVKKNL
B37: design_606_b60ff77f-1541-4e5f-8260-46d5e5f6b85e_1400_dldesign_0_cycle1_af2pred (protein)
chain: MAEAAQKAWENIAEAEYYAKKLKENPELKEEAKKIEEKIKKAKELLKKAQKTGDGELAKEAEKLAKEAAKEAKELVEK
B38: design_606_b60ff77f-1541-4e5f-8260-46d5e5f6b85e_200_dldesign_0_cycle1_af2pred (protein)
chain: EEEKLIADSAKEVDAAADKAMDAMAKNKEAAKAAKAELEALAAKFKELAEKGSPEVAKKMNLAAKTMKRFAELLKKAAS

Molecular target: VTCN1, Q7Z7D3
Sequence (Q7Z7D3 whole entry): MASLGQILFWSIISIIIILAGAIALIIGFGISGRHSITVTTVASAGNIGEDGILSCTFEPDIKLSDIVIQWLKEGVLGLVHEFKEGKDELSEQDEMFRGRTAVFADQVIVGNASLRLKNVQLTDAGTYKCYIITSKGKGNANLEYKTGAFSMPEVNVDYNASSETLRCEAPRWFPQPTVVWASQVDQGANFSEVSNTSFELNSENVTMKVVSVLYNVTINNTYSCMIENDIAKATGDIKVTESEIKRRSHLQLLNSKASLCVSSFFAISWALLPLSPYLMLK

Row | Binder | binding in a display sort
1 | B1 | not found
2 | B2 | not found
3 | B3 | not found
4 | B4 | not found
5 | B5 | not found
6 | B6 | not found
7 | B7 | not found
8 | B8 | not found
9 | B9 | not found
10 | B10 | not found
11 | B11 | not found
12 | B12 | not found
13 | B13 | not found
14 | B14 | not found
15 | B15 | not found
16 | B16 | not found
17 | B17 | not found
18 | B18 | not found
19 | B19 | not found

Row | Binder | binding in a display sort
20 | B20 | not found
21 | B21 | not found
22 | B22 | not found
23 | B23 | not found
24 | B24 | not found
25 | B25 | not found
26 | B26 | not found
27 | B27 | not found
28 | B28 | not found
29 | B29 | not found
30 | B30 | not found
31 | B31 | not found
32 | B32 | not found
33 | B33 | not found
34 | B34 | not found
35 | B35 | not found
36 | B36 | not found
37 | B37 | not found
38 | B38 | not found
